Our source for the Potency values is PubChem BioAssay AID588855 (National Center for Advancing Translational Sciences (NCATS), 2011).

Each structure is given as a SMILES string. In all, about 410,000 compounds went through this assay and about 5,000 (1.2%) were called active. Entries that show only a call come without a potency. Inconclusive results (about 13%) are left out. Calls come from the whole dose curve; as a rule, active = well fitted inhibition curve with a large enough effect; inconclusive = small, poorly fitted or top-dose-only effect; inactive = no such curve, though single readings can be large or run the other way. The full list was thinned out, with actives kept by preference.
Potency is the fitted concentration of half-maximal effect.

The nature of this test: qHTS for Inhibitors of TGF-b. Note: nearly all actives have a fitted effect of over 65% in size. Particulars: HepG2 CAGA-GFP TGF-b/SMAD3 reporter, GFP fluorescence, 18 h, TGF-beta stimulated, 500 pg/mL final; series mostly up to 46.1 µM. The source says: TGF-b is a main component in the TGF-b signaling pathway which plays diverse roles in cellular and development pathways. TGF-b is the mediated by the transcription factors Smads. Although the Smad-dependent pathway is the primary canonical TGF-b signaling node, TGF-b1 can also activate alternative signaling pathways, including those involving MAPK (ERK, JNK and p38). This interaction may mediate or enhance Smad-dependent responses, or can exert Smad-independent effects. The complexity of this signaling cascade allows the TGF-b superfamily to perform unique, overlapping or redundant functions. We believe that targeting the TGF-beta pathway at the Smad-transcription factor level may eliminate the consequences of disrupting the entire pathway and offer specificity without affecting other signaling pathways. Smad3 is the primary transducer of TGF-b's signals and Smad3 regulates many functions attributed to TGF-b signaling. We hypothesize that Smad3 inhibitors will selectively eliminate Smad3-specific TGF-beta signals without undesired off-target effects. We aim to identify Smad3-small molecule antagonists using a quantitative high throughput screening (qHTS) approach.
A high-throughput assay was developed to screen the NIH Molecular Libraries Small Molecule Repository (MLSMR). This is a cell based assay, where TGF-b is tagged with GFP. A counterscreen is run that looks at cytotoxicity (please see summary AID).
MH087449NIH Chemical Genomics Center [NCGC]
NIH Molecular Libraries Probe Centers Network [MLPCN]
Assay Submitter (PI): Sushil Rane, National Institute of […]
Suspensions of trypsinized HEPG2 CAGA-GFP cells were dispensed into white, tissue culture-treated, solid 1536-well plates at 5uL/well (1000 cells/well final concentration) in DMEM medium supplemented with 1% FBS. Plates were incubated at 37 degrees C for 2 hours, after which 23 nL of compounds or DMSO were delivered to each well using a pin tool. One uL of recombinant TGF-beta in DMEM (1% FBS) was then dispensed (500 pg/mL final concentration), and plates were incubated at 37 degrees C for 18 hours. The plates were measured on an Acumen eX3 Explorer plate reader for GFP fluorescence (ex488/em500-530). GFP values were calculated by determining the mean GFP fluorescence of individual cells, and compiling these values for each well to determine a total well GFP signal. The %Activity was determined from the corrected fluorescence values. A titration of the known TGF-B inhibitor SB431542 was included to monitor plate performance, while unstimulated HEPG2 (-TGF-B) control wells were used to normalize %Activity of identified inhibitors; unstimulated wells corresponded to 100%Activity (full inhibition), while stimulated cell controls (+DMSO) were used to normalize 0%Activity (no inhibition).
Concentration-response curves were fitted to the signals arising from the resulting fluorescence. The concentration-effect curves were then classified based on curve quality (r2), response magnitude and degree of measured activity, and compounds were subsequently categorized based on their curve class.
On the technique in general: In qHTS, concentration-response curves come from the screen itself.
For `CCN(CC)S(=O)(=O)c1cc(C(=O)Nc2cc(S(=O)(=O)N3CCOCC3)ccc2N2CCCC2)ccc1F`, the Potency entry was “inactive”.

Turning to `COc1ccc(OC)c(CNC(=O)c2c3c(nc4ccccc24)C(=O)N(C2CCCCC2)C3)c1`, the Potency result is “inactive”.

For `O=C(Nc1ncccc1O)c1ccc(C(=O)c2ccccc2)cc1`, the Potency entry was “inactive”.

For the compound `CCOC(=O)c1sc(NC(=O)/C=C/c2ccc(C(C)C)cc2)c(C(=O)OCC)c1C`, the Potency entry was “inactive”.

As to `CC(OC(=O)/C=C/c1ccccc1)C(=O)NC1CCCCC1C` (stereo not given), the Potency result is “inactive”.

For `O=C1CCCC2=C1C(c1cccs1)CC(=O)N2c1ccc(F)cc1` (stereo not given), the Potency entry is “inactive”.

As to `Cc1cc(=O)oc2cc(OCC(=O)N3CCN(c4ccc(F)cc4)CC3)c(Cl)cc12`, the Potency entry was “inactive”.

Regarding `CCOC(=O)c1ccccc1NC(=O)c1nn(-c2ccc(OC)c(Cl)c2)c(=O)c2c1c1ccccc1n2C`, the Potency entry is “inactive”.

Consider `O=C(Nc1ccccc1C(F)(F)F)c1nc(S(=O)(=O)Cc2ccccc2F)ncc1Cl`, for which the Potency was 3.16 µM (active).

As to `Cc1c(C(=O)Nc2ccccn2)oc2ccc(Br)cc12`, the Potency result is “inactive”.

For `CCOc1ccc(N(CC)S(=O)(=O)N2CCCC(C(=O)Nc3ccc(C(C)=O)cc3)C2)cc1` (stereo not given), the Potency result is “inactive”.

On to `COc1ccc(CNC(=O)c2cc3c(=O)[nH]c4ccc(C)cc4c3s2)c(OC)c1`, for which the Potency entry was “inactive”.

Consider `COc1ccc(NC(=O)c2sc3nc[nH]c(=O)c3c2C)cc1`, for which the Potency result is “inactive”.

For the compound `CCCCCCC1(C)NC(c2ccc3c(c2)OCO3)=CC(c2ccccc2O)N1` (stereo not given), the Potency result was “inactive”.

For `S=C(NCC1COc2ccccc2O1)Nc1ccc(Br)cc1` (stereo not given), the Potency is 22.4 µM (active).

In the case of `CC(C)(C)SCCNC(=O)c1cccc([N+](=O)[O-])c1`, the Potency result was “inactive”.

`COc1ccc(CC(=O)NCCc2sc3nc(-c4ccc(OC)cc4)nn3c2C)cc1`: the Potency result was “inactive”.

Take `Cc1ccc(-c2cc(-c3coc4ccccc4c3=O)c3c(n2)-c2cc(Cl)ccc2OC3)cc1`: the Potency result is “inactive”.

Turning to `Cc1ccccc1Cn1c2ccccc2c2cnn(CC(=O)NCc3ccco3)c(=O)c21`, the Potency result was “inactive”.

For the compound `CCCCCCCNc1ccc(/C=C/c2ccnc3ccccc23)cc1`, the Potency result was “inactive”.

As for `COc1ccccc1NC(=O)c1oc2ccccc2c1NC(=O)C(C)C`, the Potency result was “inactive”.

As for `COc1cc(SC#N)ccc1N=Cc1c(C)[nH]n(-c2ccc(C)cc2)c1=O`, the Potency is 10 µM (active).

Take `CCOC(=O)c1ccccc1NC(=O)c1sc2nc(-c3ccc(F)cc3)cn2c1C`: the Potency result is “inactive”.

Regarding `CN(C)CCNC(=O)c1ccc(-c2cn3c(-c4ccc(Oc5ccccc5)cc4)cnc3cn2)cc1`, the Potency is 11.2 µM (active).

With `O=C(CSc1nc2c(c(=O)[nH]1)CN(Cc1ccc3c(c1)OCO3)CC2)Nc1cc(F)ccc1F`, the Potency result is “inactive”.

`Cc1csc(NC(=S)Nc2cccc(Cl)c2)n1`: the Potency was 8.91 µM (active).

For `Cc1ccc(-c2nc3ccc(Cl)cn3c2Cc2ccccc2)cc1`, the Potency result is “inactive”.

Regarding `Cc1cccc(OCC(=O)N(Cc2ccc(C(C)C)cc2)Cc2ccco2)c1C`, the Potency result is “inactive”.

On to `COC(=O)c1ccc2nc(C3CCCCC3)c(Cc3cccc(F)c3)n2c1`, for which the Potency result is “inactive”.

On to `COc1cccc(C(=O)CC(=O)C(=O)Nc2ccc([N+](=O)[O-])cc2C)c1`, for which the Potency result is “inactive”.

With `COC(=O)c1cc(Oc2ccc(S(=O)(=O)N3CCOCC3)cc2[N+](=O)[O-])cc(C(=O)OC)c1`, the Potency result is “inactive”.

As for `COc1ccc(/C=C/C(=O)c2ccc(NS(=O)(=O)c3ccc(C)cc3)cc2)cc1O`, the Potency was 12.6 µM (active).

As for `O=C(CSc1nc(=O)[nH]c2c1CCCC2)Nc1cc(C(F)(F)F)ccc1Cl`, the Potency result is “inactive”.

With `CCCCN1C(=O)c2[nH]nc(-c3ccccc3O)c2C1c1cccc(OCc2ccccc2)c1` (stereo not given), the Potency was 15.8 µM (active).

Regarding `Cc1ccc(C)c(S(=O)(=O)n2nc(C)c(S(=O)(=O)N3CCC(C)CC3)c2C)c1`, the Potency entry is “inactive”.

For `CC(=O)c1ccc[n+](C(C)CCC(C)[n+]2cccc(C(C)=O)c2)c1` (stereo not given), the Potency result was “inactive”.

For the compound `O=C(Nc1cccc(Cl)c1)c1csnn1`, the Potency entry is “inactive”.

On to `Oc1ccc(Br)cc1/C=N/Nc1ccccn1`, for which the Potency was 0.562 µM (active).

For `COc1ccc(CNS(=O)(=O)c2ccc(-c3cnc(C4CC4)o3)cc2)cc1`, the Potency entry was “inactive”.

In the case of `CCC(=O)N1c2ccccc2CC1C(=O)N1CCN(c2ccccc2)CC1` (stereo not given), the Potency entry is “inactive”.

On to `Cc1cccc(CN2Cc3cccc4c3[C@H](C=CC4)CC2=S)c1`, for which the Potency result was “inactive”.

With `COc1ccc(CC(N)c2csc(NC(=O)Nc3ccc(C(C)C)cc3)n2)cc1` (stereo not given), the Potency result is “inactive”.

Turning to `O=C(NCCCO)C(=O)Nc1c2c(nn1-c1ccc(F)cc1)CSC2`, the Potency entry was “inactive”.

As to `O=C(COC(=O)c1ccc([N+](=O)[O-])o1)NC12CC3CC(CC(C3)C1)C2`, the Potency result was “inactive”.

Turning to `CSc1ccccc1NC(=O)CCS(=O)(=O)c1nc(-c2cccs2)cc(C(F)(F)F)n1`, the Potency result is “inactive”.

With `CCN([C@H](CO)C(C)C)S(=O)(=O)c1ccccc1Br`, the Potency entry is “inactive”.

On to `C[C@@]12C(=O)N(c3cccc(Br)c3)C(=O)N1[C@H](c1ccc(Cl)cc1)[C@@H]1C(=O)N(C3CCCCC3)C(=O)[C@@H]12`, for which the Potency was 11.2 µM (active).

For `CCCCN(CC)CCCNC(=O)c1nn(C)c2c1CSc1ccccc1-2`, the Potency entry is “inactive”.

For the compound `CCOc1ccc(S(=O)(=O)c2cn(Cc3ccccc3)c3ccc(OCC)cc3c2=O)cc1`, the Potency result is “inactive”.

Consider `O=S1(=O)CC(N2CCC(Cc3ccccc3)CC2)CN1Cc1ccccc1` (stereo not given), for which the Potency entry was “inactive”.

Consider `CC(=NNC(=S)N1CCCCCC1)c1ccccn1`, for which the Potency was 1.26 µM (active).

As to `COc1cc(/C=C/C(=O)N2CCc3ccccc3C2)cc(OC)c1OC`, the Potency result was “inactive”.

For `COc1cc(/C=C2\Oc3ccc(C#Cc4ccc(O)cc4)cc3C2=O)cc(OC)c1`, the Potency was 7.08 µM (active).

Regarding `Cc1cccc(NC(=O)C2CCN(S(=O)(=O)c3cccc4cccnc34)CC2)c1`, the Potency result is “inactive”.

On to `COc1cc(C2c3c(oc4ccccc4c3=O)C(=O)N2c2nc(C)c(C)s2)ccc1O` (stereo not given), for which the Potency entry was “inactive”.

Consider `NC(c1ccccc1)c1csc(NC(=O)Nc2cccc(C(F)(F)F)c2)n1` (stereo not given), for which the Potency was 12.6 µM (active).

Turning to `CCOc1ccc(N2CC(c3nc4ccccc4n3CCOc3ccc(OC)cc3)CC2=O)cc1` (stereo not given), the Potency entry is “inactive”.

Regarding `CCOC(=O)C[C@H]1c2ccc(C(F)(F)F)cc2S(=O)(=O)N1c1ccccc1`, the Potency is 14.1 µM (active).

With `CC(C)c1ccc2c(c1)c(SC(C)(C)C)c(CC(C)(C)C(=O)O)n2Cc1ccc(Cl)cc1`, the Potency was 10 µM (active).

With `Cc1ccc(Cl)cc1NC(=O)CSc1nc2ccccc2nc1Cc1ccccc1`, the Potency entry is “inactive”.
